# Source: PMC7862700, “An all-to-all approach to the identification of sequence-specific readers for epigenetic DNA modifications on cytosine”
# Key:
# Experiment in all cases: DAPPL (digital affinity profiling via proximity ligation, sequencing); 10 mM Tris-HCl pH 7.5, 50 mM NaCl, 1 mM DTT, 4% glycerol, room temperature, 30 min; GST-TFs on glutathione beads, 16-mer random dsDNA library, 0.1% formaldehyde crosslink after washing; high values mean tight binding
# FLI1 = target: T1, FLI1 (Homo sapiens, UniProt Q01543 1-452); conditions: protein: recombinant; tags: N-terminal GST; dsDNA, one strand shown
# T1 sequence: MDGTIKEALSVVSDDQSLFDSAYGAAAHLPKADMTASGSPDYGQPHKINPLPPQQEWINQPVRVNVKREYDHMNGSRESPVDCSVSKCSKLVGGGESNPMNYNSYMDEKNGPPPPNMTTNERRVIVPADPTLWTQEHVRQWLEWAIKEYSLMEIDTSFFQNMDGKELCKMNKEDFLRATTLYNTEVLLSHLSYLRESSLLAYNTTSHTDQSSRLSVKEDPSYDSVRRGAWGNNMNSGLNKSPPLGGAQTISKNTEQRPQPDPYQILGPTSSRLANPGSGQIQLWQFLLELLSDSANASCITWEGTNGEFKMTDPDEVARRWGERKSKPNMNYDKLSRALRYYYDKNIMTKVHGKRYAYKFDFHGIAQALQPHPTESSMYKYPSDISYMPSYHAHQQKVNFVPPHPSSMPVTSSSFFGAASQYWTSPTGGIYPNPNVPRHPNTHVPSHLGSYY
# Summary of the method: (§1)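 Each value of binding signal is a hexamer's read frequency for a factor divided by the same hexamer's frequency in the tag-only sample. Barcoded, bead-captured GST fusions of human transcription factors made in yeast were pooled with that sample and incubated with 200 nmole of a random double-stranded 16-mer DNA library in Tris/NaCl/DTT/glycerol buffer at room temperature for 30 min. Washing, 0.1% formaldehyde crosslinking, proximity ligation, PCR and Illumina NextSeq500 sequencing followed.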
# ELK1 = target: T2, ELK1 (Homo sapiens, UniProt P19419 1-428); conditions: protein: recombinant; tags: N-terminal GST; dsDNA, one strand shown
# T2 sequence: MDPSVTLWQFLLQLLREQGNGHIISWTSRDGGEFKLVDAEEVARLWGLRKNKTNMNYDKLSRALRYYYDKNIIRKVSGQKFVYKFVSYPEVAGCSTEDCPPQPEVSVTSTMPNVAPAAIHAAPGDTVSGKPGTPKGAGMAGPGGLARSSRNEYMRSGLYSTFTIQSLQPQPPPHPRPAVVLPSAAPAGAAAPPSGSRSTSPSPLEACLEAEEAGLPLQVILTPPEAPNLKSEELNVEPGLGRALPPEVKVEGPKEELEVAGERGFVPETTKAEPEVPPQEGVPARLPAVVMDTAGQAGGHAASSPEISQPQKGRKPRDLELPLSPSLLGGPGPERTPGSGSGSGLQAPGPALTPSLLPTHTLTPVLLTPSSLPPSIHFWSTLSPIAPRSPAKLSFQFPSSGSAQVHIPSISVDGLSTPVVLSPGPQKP
# Summary of the method: as §1
# GABPA = target: T3, GABPA (Homo sapiens, UniProt Q06546 1-454); conditions: protein: recombinant; tags: N-terminal GST; dsDNA, one strand shown
# T3 sequence: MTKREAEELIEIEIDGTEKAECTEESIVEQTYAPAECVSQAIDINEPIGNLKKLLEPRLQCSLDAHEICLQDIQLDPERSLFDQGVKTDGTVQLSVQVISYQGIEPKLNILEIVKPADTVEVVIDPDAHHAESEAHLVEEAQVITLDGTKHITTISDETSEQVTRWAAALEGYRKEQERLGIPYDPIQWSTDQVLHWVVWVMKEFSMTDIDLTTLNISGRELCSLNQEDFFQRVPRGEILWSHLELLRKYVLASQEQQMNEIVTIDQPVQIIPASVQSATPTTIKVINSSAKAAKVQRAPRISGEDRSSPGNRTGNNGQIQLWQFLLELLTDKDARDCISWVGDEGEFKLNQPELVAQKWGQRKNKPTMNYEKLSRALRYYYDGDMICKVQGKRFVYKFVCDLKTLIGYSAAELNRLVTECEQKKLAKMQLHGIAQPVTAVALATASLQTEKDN
# Summary of the method: as §1
# ERG = target: T4, ERG (Homo sapiens, UniProt P11308 1-479); conditions: protein: recombinant; tags: N-terminal GST; dsDNA, one strand shown
# T4 sequence: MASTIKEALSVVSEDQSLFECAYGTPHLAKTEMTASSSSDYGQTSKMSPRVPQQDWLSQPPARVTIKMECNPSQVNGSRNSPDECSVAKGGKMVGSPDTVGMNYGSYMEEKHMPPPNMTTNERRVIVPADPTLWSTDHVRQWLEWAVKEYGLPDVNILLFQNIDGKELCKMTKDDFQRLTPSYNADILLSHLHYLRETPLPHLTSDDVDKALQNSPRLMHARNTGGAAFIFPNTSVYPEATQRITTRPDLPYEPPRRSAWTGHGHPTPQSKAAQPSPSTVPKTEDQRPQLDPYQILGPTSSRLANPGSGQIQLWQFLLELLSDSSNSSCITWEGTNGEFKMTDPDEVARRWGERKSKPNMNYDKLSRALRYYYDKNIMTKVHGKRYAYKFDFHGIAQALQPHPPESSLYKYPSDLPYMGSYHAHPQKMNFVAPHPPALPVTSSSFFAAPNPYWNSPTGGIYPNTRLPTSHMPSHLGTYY
# Summary of the method: as §1
# ELF1 = ELF1 (Homo sapiens, UniProt P32519 1-619); conditions: protein: recombinant; tags: N-terminal GST; dsDNA, one strand shown
# Sequence of ELF1 (P32519 whole entry): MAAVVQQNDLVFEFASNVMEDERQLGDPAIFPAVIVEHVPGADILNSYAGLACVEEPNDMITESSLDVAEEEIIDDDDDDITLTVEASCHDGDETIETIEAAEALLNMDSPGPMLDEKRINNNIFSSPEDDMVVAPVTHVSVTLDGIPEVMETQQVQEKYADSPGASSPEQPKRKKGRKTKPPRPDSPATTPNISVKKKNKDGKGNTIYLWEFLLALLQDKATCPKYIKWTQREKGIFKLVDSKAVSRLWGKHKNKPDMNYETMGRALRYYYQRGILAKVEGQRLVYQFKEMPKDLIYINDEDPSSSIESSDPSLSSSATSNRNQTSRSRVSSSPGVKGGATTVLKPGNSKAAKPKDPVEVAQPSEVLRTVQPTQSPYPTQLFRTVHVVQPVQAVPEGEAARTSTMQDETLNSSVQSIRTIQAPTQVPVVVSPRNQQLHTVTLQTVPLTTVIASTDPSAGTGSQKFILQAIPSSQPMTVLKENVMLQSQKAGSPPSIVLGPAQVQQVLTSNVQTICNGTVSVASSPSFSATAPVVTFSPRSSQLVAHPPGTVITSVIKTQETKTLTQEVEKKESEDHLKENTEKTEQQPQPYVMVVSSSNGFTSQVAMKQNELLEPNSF
# Summary of the method: as §1
# EHF = target: T5, EHF (Homo sapiens, UniProt Q9NZC4 1-300); conditions: protein: recombinant; tags: N-terminal GST; dsDNA, one strand shown
# T5 sequence: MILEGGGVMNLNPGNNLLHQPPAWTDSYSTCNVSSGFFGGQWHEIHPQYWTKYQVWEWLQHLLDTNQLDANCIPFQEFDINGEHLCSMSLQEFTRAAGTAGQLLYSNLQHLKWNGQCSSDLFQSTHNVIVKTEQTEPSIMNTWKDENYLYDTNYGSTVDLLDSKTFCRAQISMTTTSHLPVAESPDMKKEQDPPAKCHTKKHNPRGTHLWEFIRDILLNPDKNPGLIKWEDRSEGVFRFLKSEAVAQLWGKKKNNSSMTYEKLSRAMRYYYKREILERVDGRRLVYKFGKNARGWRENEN
# Summary of the method: as §1
# SPI1 = SPI1 (Homo sapiens, UniProt P17947 1-270); conditions: protein: recombinant; tags: N-terminal GST; dsDNA, one strand shown
# Summary of the method: as §1
# SPIB = SPIB (Homo sapiens, UniProt Q01892 1-262); conditions: protein: recombinant; tags: N-terminal GST; dsDNA, one strand shown
# Sequence of SPIB (Q01892 whole entry): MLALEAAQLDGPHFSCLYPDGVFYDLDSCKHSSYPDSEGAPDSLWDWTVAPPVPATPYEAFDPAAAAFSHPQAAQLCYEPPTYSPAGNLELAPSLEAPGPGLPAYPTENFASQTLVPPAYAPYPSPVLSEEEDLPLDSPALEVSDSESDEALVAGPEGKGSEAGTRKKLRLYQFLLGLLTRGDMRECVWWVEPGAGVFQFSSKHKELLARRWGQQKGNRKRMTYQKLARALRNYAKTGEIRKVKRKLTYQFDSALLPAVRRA
# Summary of the method: as §1
# ELK3 = target: T6, ELK3 (Homo sapiens, UniProt P41970 1-407); conditions: protein: recombinant; tags: N-terminal GST; dsDNA, one strand shown
# T6 sequence: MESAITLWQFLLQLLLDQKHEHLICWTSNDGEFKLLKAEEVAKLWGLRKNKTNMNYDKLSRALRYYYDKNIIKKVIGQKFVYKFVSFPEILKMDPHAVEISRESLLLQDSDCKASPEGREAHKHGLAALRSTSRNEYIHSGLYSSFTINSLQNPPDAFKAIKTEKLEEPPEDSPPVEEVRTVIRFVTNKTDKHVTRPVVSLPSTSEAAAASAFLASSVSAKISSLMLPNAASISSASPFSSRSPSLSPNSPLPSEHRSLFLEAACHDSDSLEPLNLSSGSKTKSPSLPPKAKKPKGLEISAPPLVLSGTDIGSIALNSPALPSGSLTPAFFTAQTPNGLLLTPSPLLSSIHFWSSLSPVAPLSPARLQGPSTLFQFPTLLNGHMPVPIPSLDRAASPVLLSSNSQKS
# Summary of the method: as §1
# FEV = target: T7, FEV (Homo sapiens, UniProt Q99581 1-238); conditions: protein: recombinant; tags: N-terminal GST; dsDNA, one strand shown
# T7 sequence: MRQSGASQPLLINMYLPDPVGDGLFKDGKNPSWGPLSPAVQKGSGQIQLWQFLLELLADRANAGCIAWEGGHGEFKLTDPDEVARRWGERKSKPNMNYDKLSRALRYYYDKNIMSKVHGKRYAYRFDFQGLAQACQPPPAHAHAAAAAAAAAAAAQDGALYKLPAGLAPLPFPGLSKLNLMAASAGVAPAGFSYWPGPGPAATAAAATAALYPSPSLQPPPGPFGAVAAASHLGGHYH
# Summary of the method: as §1
# ETV5 = ETV5 (Homo sapiens, UniProt P41161 1-510); conditions: protein: recombinant; tags: N-terminal GST; dsDNA, one strand shown
# Sequence of ETV5 (P41161 whole entry): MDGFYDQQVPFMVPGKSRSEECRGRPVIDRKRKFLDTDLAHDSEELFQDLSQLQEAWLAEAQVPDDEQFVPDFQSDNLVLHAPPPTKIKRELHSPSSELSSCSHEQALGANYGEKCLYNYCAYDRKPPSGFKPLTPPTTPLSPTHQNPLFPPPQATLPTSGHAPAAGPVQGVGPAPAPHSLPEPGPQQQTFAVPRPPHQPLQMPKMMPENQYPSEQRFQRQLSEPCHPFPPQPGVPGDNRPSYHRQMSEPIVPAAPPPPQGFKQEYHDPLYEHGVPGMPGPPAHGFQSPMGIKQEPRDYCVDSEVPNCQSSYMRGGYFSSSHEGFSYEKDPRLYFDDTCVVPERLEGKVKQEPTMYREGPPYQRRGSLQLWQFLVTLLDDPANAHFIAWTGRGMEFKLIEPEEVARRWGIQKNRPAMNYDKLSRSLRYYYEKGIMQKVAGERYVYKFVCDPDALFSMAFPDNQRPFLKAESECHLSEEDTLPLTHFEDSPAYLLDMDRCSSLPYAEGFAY
# Summary of the method: as §1
# HSF1 = HSF1 (Homo sapiens, UniProt Q00613 1-529); conditions: protein: recombinant; tags: N-terminal GST; chain copies: 3; dsDNA, one strand shown
# Sequence of HSF1 (Q00613 whole entry): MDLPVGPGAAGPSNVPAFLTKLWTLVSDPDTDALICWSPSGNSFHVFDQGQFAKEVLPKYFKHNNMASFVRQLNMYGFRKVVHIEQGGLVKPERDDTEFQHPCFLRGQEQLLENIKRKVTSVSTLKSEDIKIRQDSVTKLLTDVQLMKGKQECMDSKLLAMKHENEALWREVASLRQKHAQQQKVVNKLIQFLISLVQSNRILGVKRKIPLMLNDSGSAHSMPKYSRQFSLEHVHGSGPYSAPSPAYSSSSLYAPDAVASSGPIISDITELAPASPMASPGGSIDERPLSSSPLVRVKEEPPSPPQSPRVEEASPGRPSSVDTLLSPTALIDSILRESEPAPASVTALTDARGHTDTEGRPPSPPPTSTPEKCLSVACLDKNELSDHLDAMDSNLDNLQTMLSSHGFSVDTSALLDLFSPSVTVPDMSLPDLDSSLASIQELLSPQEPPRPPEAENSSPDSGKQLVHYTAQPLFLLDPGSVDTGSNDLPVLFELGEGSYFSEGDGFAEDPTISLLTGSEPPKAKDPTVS
# Summary of the method: as §1
# SPIC = target: T8, SPIC (Homo sapiens, UniProt Q8N5J4 1-248); conditions: protein: recombinant; tags: N-terminal GST; dsDNA, one strand shown
# T8 sequence: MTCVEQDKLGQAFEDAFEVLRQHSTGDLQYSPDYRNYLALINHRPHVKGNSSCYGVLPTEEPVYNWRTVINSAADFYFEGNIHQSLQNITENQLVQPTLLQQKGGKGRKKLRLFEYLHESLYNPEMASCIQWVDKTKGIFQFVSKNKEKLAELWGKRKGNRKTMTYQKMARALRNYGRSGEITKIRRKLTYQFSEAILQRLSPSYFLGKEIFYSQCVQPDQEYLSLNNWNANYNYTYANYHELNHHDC
# Summary of the method: as §1
# ELF4 = ELF4 (Homo sapiens, UniProt Q99607 1-663); conditions: protein: recombinant; tags: N-terminal GST; dsDNA, one strand shown
# Sequence of ELF4 (Q99607 whole entry): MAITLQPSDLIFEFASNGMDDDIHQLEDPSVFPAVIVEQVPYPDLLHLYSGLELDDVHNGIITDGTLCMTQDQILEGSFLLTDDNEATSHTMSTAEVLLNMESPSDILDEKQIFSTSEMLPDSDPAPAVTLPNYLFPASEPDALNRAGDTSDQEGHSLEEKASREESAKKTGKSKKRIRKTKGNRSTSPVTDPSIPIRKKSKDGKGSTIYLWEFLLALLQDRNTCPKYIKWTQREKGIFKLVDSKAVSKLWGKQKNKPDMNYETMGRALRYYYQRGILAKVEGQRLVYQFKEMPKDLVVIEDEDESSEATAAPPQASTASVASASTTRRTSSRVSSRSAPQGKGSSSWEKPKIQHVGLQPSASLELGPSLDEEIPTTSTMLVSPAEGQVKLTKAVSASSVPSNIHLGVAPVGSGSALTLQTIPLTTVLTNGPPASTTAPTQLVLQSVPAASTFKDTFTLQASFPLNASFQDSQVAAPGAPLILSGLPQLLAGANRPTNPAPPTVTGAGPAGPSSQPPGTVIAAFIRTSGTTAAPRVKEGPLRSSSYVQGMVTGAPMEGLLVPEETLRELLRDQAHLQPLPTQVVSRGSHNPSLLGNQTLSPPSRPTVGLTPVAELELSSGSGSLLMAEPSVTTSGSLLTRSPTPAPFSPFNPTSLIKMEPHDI
# Summary of the method: as §1
# ELK4 = target: T9, ELK4 (Homo sapiens, UniProt P28324-2 1-405); conditions: protein: recombinant; tags: N-terminal GST; dsDNA, one strand shown
# T9 sequence: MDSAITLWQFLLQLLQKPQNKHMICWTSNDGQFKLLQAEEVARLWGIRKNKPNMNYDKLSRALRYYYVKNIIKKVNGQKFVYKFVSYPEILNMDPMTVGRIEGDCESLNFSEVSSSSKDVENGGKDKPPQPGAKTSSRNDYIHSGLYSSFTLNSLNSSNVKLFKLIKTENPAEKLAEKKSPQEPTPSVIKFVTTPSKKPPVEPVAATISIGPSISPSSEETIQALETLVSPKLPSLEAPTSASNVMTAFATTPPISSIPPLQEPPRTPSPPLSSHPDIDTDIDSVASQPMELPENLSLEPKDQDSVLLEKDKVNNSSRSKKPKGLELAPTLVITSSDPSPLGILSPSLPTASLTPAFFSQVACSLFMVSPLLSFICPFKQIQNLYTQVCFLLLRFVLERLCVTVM
# Summary of the method: as §1
# ETV2 = target: T10, ETV2 (Homo sapiens, UniProt O00321 1-342); conditions: protein: recombinant; tags: N-terminal GST; dsDNA, one strand shown
# T10 sequence: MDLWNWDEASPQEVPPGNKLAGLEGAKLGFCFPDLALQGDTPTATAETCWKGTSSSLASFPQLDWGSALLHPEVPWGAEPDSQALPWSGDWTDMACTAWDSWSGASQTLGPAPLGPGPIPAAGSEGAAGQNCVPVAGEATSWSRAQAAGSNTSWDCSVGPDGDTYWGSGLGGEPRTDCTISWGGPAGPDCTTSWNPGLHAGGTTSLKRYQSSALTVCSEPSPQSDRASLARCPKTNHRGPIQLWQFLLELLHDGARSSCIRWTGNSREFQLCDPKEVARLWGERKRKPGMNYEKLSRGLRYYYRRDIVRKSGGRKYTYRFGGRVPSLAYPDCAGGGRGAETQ
# Summary of the method: as §1
# ELF3 = target: T11, ELF3 (Homo sapiens, UniProt P78545 1-371); conditions: protein: recombinant; tags: N-terminal GST; dsDNA, one strand shown
# T11 sequence: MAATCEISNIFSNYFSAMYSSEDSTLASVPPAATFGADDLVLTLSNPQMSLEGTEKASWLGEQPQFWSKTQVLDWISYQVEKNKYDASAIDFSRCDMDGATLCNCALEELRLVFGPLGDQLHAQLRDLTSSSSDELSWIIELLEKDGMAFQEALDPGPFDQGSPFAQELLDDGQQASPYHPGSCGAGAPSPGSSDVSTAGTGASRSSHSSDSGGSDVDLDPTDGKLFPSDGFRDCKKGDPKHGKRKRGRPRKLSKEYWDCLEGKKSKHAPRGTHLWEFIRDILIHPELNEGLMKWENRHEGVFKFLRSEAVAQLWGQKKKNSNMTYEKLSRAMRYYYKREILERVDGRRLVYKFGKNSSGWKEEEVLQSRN
# Summary of the method: as §1
# CRX = CRX (Homo sapiens, UniProt O43186 1-299); conditions: protein: recombinant; tags: N-terminal GST; dsDNA, one strand shown
# Sequence of CRX (O43186 whole entry): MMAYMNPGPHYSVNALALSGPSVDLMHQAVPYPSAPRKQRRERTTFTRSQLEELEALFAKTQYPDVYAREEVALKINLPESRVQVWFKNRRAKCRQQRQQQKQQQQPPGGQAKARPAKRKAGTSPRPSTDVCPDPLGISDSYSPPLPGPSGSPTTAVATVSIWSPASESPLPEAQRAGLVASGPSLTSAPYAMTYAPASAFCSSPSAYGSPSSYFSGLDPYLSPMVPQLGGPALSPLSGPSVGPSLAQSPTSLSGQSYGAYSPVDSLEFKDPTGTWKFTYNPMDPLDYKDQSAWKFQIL
# Summary of the method: as §1
# ETV1 = ETV1 (Homo sapiens, UniProt P50549 1-477); conditions: protein: recombinant; tags: N-terminal GST; dsDNA, one strand shown
# Sequence of ETV1 (P50549 whole entry): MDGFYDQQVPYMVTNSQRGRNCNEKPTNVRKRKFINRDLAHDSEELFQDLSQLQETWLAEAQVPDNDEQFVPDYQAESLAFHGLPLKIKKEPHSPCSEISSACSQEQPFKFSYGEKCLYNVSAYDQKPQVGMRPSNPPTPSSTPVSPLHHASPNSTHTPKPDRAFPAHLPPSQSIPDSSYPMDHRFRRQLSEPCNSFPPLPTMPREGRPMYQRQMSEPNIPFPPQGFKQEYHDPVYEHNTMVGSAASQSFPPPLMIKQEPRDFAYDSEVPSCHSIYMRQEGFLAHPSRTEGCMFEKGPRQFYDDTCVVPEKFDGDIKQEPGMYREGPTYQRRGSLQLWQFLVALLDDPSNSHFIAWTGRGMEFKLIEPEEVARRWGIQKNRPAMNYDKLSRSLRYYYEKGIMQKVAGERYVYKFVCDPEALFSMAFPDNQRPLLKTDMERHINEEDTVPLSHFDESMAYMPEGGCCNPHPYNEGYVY
# Summary of the method: as §1
sequence,measurement,setting,value
CTCATG,binding signal,FLI1,"1.29 fold enrichment (6-mer frequency, TF over GST control)"
same,binding signal,ELK1,"1.29 fold enrichment (6-mer frequency, TF over GST control)"
same,binding signal,GABPA,"1.26 fold enrichment (6-mer frequency, TF over GST control)"
same,binding signal,ERG,"1.21 fold enrichment (6-mer frequency, TF over GST control)"
same,binding signal,ELF1,"1.32 fold enrichment (6-mer frequency, TF over GST control)"
same,binding signal,EHF,"1.23 fold enrichment (6-mer frequency, TF over GST control)"
same,binding signal,SPI1,"1.27 fold enrichment (6-mer frequency, TF over GST control)"
same,binding signal,SPIB,"1.11 fold enrichment (6-mer frequency, TF over GST control)"
same,binding signal,ELK3,"1.26 fold enrichment (6-mer frequency, TF over GST control)"
same,binding signal,FEV,"1.27 fold enrichment (6-mer frequency, TF over GST control)"
same,binding signal,ETV5,"1.28 fold enrichment (6-mer frequency, TF over GST control)"
same,binding signal,HSF1,"1.04 fold enrichment (6-mer frequency, TF over GST control)"
same,binding signal,SPIC,"1.35 fold enrichment (6-mer frequency, TF over GST control)"
same,binding signal,ELF4,"1.19 fold enrichment (6-mer frequency, TF over GST control)"
same,binding signal,ELK4,"1.28 fold enrichment (6-mer frequency, TF over GST control)"
same,binding signal,ETV2,"1.24 fold enrichment (6-mer frequency, TF over GST control)"
same,binding signal,ELF3,"1.2 fold enrichment (6-mer frequency, TF over GST control)"
same,binding signal,CRX,"1.05 fold enrichment (6-mer frequency, TF over GST control)"
same,binding signal,ETV1,"1.29 fold enrichment (6-mer frequency, TF over GST control)"
